# Values joined by “and” are separate entries in the source; they are usually repeats but may differ in a detail not shown here. Identical values can stand only once. Results filed as inconclusive are left out. Active and inactive are the calls of the source. Calls follow the shape of the dose curve; as a rule, active = well fitted curve in the direction sought with a large enough effect; inconclusive = small, poorly fitted or top-dose-only effect, or another doubt; inactive = no such curve, though single readings can be large or run the other way.
# Assay: qHTS Assay for Identifying Gametocytocidal Compounds (AID 743244);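 as to max response: actives lower the fluorescent signal which means gametocytes are killed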
# Conditions: P. falciparum 3D7 stage III-V gametocytes, alamarBlue, 72 h; max response: active compounds read low
# Method in brief: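 Using 20,000 stage III–V 3D7 gametocytes per well, compounds were incubated 72 h under 37 °C/5% CO2. Viability was then assessed by 24 h alamarBlue reduction, measured fluorometrically at 525/598 nm.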
# % is scaled to controls: 0 for no effect and ±100 for the full control effect; potency is read from the fitted curve at half-maximal effect.
Compound,max response,Potency
C[C@]12CC[C@@H]3c4ccc(OC(=O)N(CCCl)CCCl)cc4CC[C@H]3[C@@H]1CC[C@@H]2O,-1.39% (inactive),
COc1c2c(cc3c1OCO3)CCN(C)C2,7.33% (inactive),
CCCCCCC(=O)CCCCCC/C=C/C[C@@H](O)[C@H](O)[C@@](N)(CO)C(=O)O,-3.38% (inactive) and -2.5% (inactive),
O=C(O)c1ccccc1S,58.9% (inactive),
C[C@H](N)C(=O)c1ccccc1,39.4% (inactive) and -13% (inactive),
CN=C1CN(O)C(c2ccccc2)=c2cc(Cl)ccc2=N1,7.17% (inactive),
CC(C)C[C@H](CN)CC(=O)O,2.29% (inactive),
CC(=O)NC1CCSC1=O (stereo unspecified),-2.2% (inactive) and 7.47% (inactive),
CN1C(=O)NC(=O)C(C)(C2=CCCCC2)C1=O (stereo unspecified),8.57% (inactive) and 23.3% (inactive),
C=CCC1([C@H](C)CCC)C(=O)NC(=O)NC1=O,-4.95% (inactive),
CN1CCC[C@@H]1c1cccnc1,35% (inactive),
O=c1oc2ccccc2c(O)c1Cc1c(O)c2ccccc2oc1=O,2.96% (inactive),
CNC(C)(C)Cc1ccccc1,20.1% (inactive),
C[N+]1(CCF)[C@@H]2CC[C@H]1CC(OC(=O)C(O)(c1ccccc1)c1ccccc1)C2 (stereo partly specified),7.34% (inactive),
CCN[C@@H](C)Cc1cccc(C(F)(F)F)c1,13.9% (inactive),
CN1CC[C@]23c4c5ccc(O)c4O[C@H]2[C@@H](O)CC[C@H]3[C@H]1C5,10.1% (inactive),

Compound,max response,Potency
Cc1nnc2n1-c1ccc(Cl)cc1C(c1ccccc1Cl)=NC2,-0.695% (inactive),
CCCCCN(C)CCC(O)(P(=O)(O)O)P(=O)(O)O,17.4% (inactive) and 7.96% (inactive),
C#C[C@]1(O)CC[C@H]2[C@@H]3CCC4=CC(=O)CC[C@]4(C)[C@H]3CC[C@@]21C,15.4% (inactive) and 2.46% (inactive),
CCN[C@@H](C)Cc1ccccc1,-4.1% (inactive),
COC(=O)[C@@H](N)CCCN/C(N)=N/[N+](=O)[O-],-0.272% (inactive),
CN[C@@H](C)Cc1ccccc1,5.78% (inactive),
C[C@H]1[C@@H]2Cc3ccc(O)cc3[C@@]1(C)CCN2C,2.87% (inactive),
C[C@@H](N)[C@@H](O)c1ccccc1,12.7% (inactive),
O=C1OC(c2ccc(O)c(S(=O)(=O)O)c2)(c2ccc(O)c(S(=O)(=O)O)c2)c2c(Br)c(Br)c(Br)c(Br)c21,21% (inactive),
COc1cccc(C(=O)CCN[C@@H](C)[C@H](O)c2ccccc2)c1,,31.6 µM (active)
O=C1Nc2ccc(Cl)cc2C(c2ccccc2)=NC1O (stereo unspecified),6.98% (inactive) and -4.42% (inactive),
CN1C(=O)C(O)N=C(c2ccccc2)c2cc(Cl)ccc21 (stereo unspecified),6.95% (inactive),
NC(=O)CS(=O)C(c1ccccc1)c1ccccc1 (stereo unspecified),-2.53% (inactive),
CC(C)=CC1C(C(=O)OCN2C(=O)C3=C(CCCC3)C2=O)C1(C)C (stereo unspecified),1.71% (inactive),
COc1cc(CCN)cc(OC)c1OC,17.2% (inactive),
